Test [1] is described as follows: qHTS assay to identify small molecule agonists of the androgen receptor (AR) signaling pathway in the presence of an antagonist - cell viability counter screen (AID 1259379). Further: nearly all actives have a fitted effect of over 25% in size. Further: potency means the concentration at half of the fitted maximal effect.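 On activity change, negative = cytotoxicity: MDA-kb2 human breast cancer cells carrying an MMTV luciferase reporter; series mostly up to about 92 µM.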 The method in brief: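 Cytotoxicity is assessed by CellTiter-Fluor in MDA-kb2 cells carrying an MMTV-driven luciferase reporter. Cells receive 3.0uM nilutamide plus compounds at 15 concentrations and incubate 16 hr at 37C without CO2 before fluorescence reading.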

Test [2] is described as follows: qHTS assay to identify small molecule agonists of the estrogen receptor beta (ER-beta) signaling pathway - cell viability counter screen (AID 1259380). Further: nearly all actives have a fitted effect of over 30% in size. Further: potency means the concentration at half of the fitted maximal effect. The method in brief:
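Cytotoxicity is measured in parallel with the reporter screen: after 16 hr compound exposure at 37C and a 2 hr LiveBLAzer step, CellTiter-Glo is added to the same ER-beta-UAS-bla HEK293T wells and luminescence read after 30 min.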

For test [3], the target named is Androgen receptor (Homo sapiens) (UniProt P10275). The test is described as follows: qHTS assay to identify small molecule agonists of the androgen receptor (AR) signaling pathway in the presence of an antagonist (AID 1259381; calls by dose curve; further: nearly all actives have a fitted effect of over 15% in size). The gist of the method: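 Agonist-mode confirmation screen: human MDA-kb2 cells stably expressing luciferase under an MMTV promoter bearing AR and GR response elements, co-treated with 3.0uM nilutamide (final). Luminescence measured after 16hr compound incubation.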
Androgen receptor (Homo sapiens), sequence (P10275 whole entry, looked up): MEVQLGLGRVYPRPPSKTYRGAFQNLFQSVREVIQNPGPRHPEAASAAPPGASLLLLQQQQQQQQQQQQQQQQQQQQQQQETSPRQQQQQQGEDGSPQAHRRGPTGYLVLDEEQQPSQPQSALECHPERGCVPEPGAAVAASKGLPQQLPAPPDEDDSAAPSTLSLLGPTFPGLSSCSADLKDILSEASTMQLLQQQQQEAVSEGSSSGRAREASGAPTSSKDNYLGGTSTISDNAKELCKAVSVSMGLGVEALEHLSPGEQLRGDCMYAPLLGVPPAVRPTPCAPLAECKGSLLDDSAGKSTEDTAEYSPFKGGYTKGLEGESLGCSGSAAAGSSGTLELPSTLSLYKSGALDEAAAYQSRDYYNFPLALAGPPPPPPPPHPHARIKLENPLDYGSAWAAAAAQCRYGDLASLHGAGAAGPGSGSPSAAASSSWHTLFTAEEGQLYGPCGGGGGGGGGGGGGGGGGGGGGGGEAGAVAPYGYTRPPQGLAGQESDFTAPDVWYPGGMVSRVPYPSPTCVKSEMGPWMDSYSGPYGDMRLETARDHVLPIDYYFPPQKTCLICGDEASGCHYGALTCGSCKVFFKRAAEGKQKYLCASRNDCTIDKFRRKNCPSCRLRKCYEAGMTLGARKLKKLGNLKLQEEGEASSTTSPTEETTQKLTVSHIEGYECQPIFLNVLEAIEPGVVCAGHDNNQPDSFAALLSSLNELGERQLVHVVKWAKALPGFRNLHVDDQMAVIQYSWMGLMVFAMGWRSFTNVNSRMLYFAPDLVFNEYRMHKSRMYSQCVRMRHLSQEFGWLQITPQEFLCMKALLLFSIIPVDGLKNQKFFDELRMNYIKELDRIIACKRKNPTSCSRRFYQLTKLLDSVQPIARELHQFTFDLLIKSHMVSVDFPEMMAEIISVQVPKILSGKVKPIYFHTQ
(In general: In qHTS, concentration-response curves come from the screen itself.)

Test [4] is described as follows: qHTS assay to identify small molecule antagonists of the estrogen receptor beta (ER-beta) signaling pathway - cell viability counter screen (AID 1259382). Further: nearly all actives have a fitted effect of over 55% in size. Further: potency means the concentration at half of the fitted maximal effect. On activity change, negative = cytotoxicity: series mostly up to about 92 µM. The gist of the method:
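Cytotoxicity counter screen multiplexed with the beta-lactamase antagonist assay: GripTite HEK293T ER-beta-bla cells were treated 16 hr with test chemicals in the presence of 1nM 17-beta-estradiol, and viability was measured by CellTiter-Glo.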

For test [5], the target named is Estrogen receptor (Homo sapiens) (UniProt P03372). The test is described as follows: qHTS assay to identify small molecule agonists of the estrogen receptor alpha (ER-alpha) signaling pathway in the presence of an antagonist (AID 1259383; calls by dose curve; further: top concentration of the series differs between compounds; nearly all actives have a fitted effect of over 15% in size). The method in brief: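 Agonist-mode confirmation in the presence of the ER antagonist ICI-182,780 at 10.0nM final. Breast-derived VM7Luc4E2 reporter cells were exposed to compounds for 22hr, and ERE-driven luciferase was quantified by luminescence.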
Estrogen receptor (Homo sapiens), sequence (P03372 whole entry, looked up): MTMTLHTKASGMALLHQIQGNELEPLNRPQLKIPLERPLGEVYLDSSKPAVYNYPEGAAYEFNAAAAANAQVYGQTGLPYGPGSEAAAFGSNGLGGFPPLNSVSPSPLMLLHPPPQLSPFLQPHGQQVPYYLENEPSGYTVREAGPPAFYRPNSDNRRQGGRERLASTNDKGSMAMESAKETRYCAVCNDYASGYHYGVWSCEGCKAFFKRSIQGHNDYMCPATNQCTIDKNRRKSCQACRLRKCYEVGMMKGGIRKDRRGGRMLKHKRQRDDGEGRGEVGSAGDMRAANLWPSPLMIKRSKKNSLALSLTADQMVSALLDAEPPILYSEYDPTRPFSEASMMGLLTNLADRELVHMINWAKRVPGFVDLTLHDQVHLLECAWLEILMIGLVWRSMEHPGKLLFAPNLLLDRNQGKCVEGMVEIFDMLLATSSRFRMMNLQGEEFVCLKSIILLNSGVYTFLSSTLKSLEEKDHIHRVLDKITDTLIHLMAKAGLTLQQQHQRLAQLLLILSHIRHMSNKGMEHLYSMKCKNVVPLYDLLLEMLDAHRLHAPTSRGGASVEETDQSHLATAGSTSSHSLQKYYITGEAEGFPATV

The nature of test [6]: qHTS assay to identify small molecule agonists or antagonists of the thyroid stimulating hormone receptor (TSHR) signaling pathway - wild type cell line counter screen (AID 1259384; calls by dose curve). The gist of the method: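 Wild-type HEK293 cells were plated 18 h at 37 C/5% CO2, pin-dosed with compound plus Ro20-1724 medium, held 30 min at room temperature, then given cAMP-d2 and anti-cAMP-cryptate; fluorescence was read after 1 h. Fifteen concentrations, triplicate.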

The target of test [7] is Thyrotropin receptor (Homo sapiens) (UniProt P16473). Briefly: qHTS assay to identify small molecule antagonists of the thyroid stimulating hormone receptor (TSHR) signaling pathway (AID 1259385; calls by dose curve; further: nearly all actives have a fitted effect of over 20% in size). The method in brief: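 TSHR-HEK293 cells were plated and held 18 h at 37C/5% CO2, then given compound plus Ro20-1724 and stimulated with TSH at 1.5 ng/mL final. After 30 min at room temperature, cAMP was detected with cAMP-d2/anti-cAMP-cryptate (1 h) by fluorescence.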
Thyrotropin receptor (Homo sapiens), sequence (P16473 whole entry, looked up): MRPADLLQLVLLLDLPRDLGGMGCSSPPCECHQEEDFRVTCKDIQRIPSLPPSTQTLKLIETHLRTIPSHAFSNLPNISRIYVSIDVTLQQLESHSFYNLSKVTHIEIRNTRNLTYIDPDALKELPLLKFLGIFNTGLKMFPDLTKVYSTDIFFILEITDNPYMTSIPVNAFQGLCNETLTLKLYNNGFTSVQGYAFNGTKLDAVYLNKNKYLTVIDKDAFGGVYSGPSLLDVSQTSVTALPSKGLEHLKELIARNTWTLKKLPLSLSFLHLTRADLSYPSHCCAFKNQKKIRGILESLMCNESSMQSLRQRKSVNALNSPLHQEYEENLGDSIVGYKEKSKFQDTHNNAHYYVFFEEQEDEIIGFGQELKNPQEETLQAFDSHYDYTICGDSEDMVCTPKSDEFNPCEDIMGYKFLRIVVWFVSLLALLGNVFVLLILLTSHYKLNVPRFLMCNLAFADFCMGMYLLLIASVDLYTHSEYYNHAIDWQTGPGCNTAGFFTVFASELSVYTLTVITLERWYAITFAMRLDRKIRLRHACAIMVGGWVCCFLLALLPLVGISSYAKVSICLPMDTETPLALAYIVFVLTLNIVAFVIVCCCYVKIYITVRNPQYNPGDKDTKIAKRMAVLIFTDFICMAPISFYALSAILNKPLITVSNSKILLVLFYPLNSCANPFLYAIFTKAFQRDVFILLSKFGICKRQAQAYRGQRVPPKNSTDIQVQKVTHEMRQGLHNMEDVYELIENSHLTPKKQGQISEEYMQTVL

Test [8] is described as follows: qHTS assay to identify small molecule agonists of the estrogen receptor alpha (ER-alpha) signaling pathway in the presence of an antagonist - cell viability counter screen (AID 1259386).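 Further: series mostly up to about 92 µM; cells exposed to compounds for 22 h at 37 °C before the viability read; nearly all actives have a fitted effect of over 30% in size.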 The gist of the method:
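Cytotoxicity was measured in parallel with the ERE-luciferase agonist screen, in the same wells. The cells were VM7Luc4E2, which endogenously express ER-alpha, and treatment was with compounds plus 10.0nM ICI-182,780 for 22hr.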

Test [9] concerns the target Estrogen receptor beta (Homo sapiens) (UniProt Q92731). The test is described as follows: qHTS assay to identify small molecule antagonists of the estrogen receptor beta (ER-beta) signaling pathway (AID 1259378; active means well fitted inhibition curve with a large enough effect in the signal ratio in the repeat runs, not every such curve was filed as active; the % refers to the signal ratio; further: potency means the concentration at half of the fitted maximal effect). The method in brief: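 ER-beta-UAS-bla HEK293T (GripTite) cells in 2% charcoal-stripped FBS medium were preincubated 6 hr at 37C, dosed with compound, then stimulated with 1 nM E2 (final) for 16 hr; beta-lactamase reporter read by B/G FRET fluorescence after 2 hr substrate loading.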

A number with no mark means an inactive call. Results filed as inconclusive are left out. Calls of active or inactive are those of the source. Unless noted, the call rests on the fitted dose curve; in most records, active means well fitted curve in the direction sought with a large enough effect in the repeat runs; inconclusive means weak or mixed curves; inactive means no such curve, though single readings can be large; an effect the other way counts as inactive or inconclusive.
On the % scale 0 is the no-effect control and ±100 the full control effect.

Estrogen receptor beta (Homo sapiens), sequence (Q92731 whole entry, looked up): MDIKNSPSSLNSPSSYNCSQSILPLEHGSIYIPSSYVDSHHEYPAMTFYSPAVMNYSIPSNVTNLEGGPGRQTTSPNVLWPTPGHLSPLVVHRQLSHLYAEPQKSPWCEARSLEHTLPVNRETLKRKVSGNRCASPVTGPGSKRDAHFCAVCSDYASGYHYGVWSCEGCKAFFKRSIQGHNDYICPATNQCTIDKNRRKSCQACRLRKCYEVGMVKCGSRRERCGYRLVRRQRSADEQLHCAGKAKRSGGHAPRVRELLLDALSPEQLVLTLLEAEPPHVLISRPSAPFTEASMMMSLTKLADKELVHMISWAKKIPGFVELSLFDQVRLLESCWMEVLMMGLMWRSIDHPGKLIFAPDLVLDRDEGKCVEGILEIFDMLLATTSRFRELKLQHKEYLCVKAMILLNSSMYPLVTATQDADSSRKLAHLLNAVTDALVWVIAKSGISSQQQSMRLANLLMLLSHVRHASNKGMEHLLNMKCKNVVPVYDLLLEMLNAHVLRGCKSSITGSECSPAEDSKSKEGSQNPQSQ

With `CCOP(=S)(OCC)Oc1cc(Cl)c(Br)cc1Cl`, the Potency result in test [1], in test [2], in [3], in test [4], in [5] and in test [7] was “inactive” each time. Further, the Potency result in [8] is “inactive”. Also, the compound was classed as inactive in test [6].

As for `COc1cc(Cl)c(OC)cc1Cl`, the Potency entry in [9], in test [1], in [2], in test [4], in [5] and in test [8] was “inactive” in each case.

Take `IC(I)=C(I)I`: the Potency in test [1] was 27.3 µM (active); in [2], 21.7 µM (active); in test [4] it was 21.7 µM (active). In addition, the Potency result in test [3], in test [5] and in [7] was “inactive” each time. The compound was classed as inactive in test [6].

Consider `Clc1cccc(SC2CCNCC2)n1`, for which the Potency result in test [9], in test [1], in test [2], in test [4], in [5] and in test [7] was “inactive” throughout. Besides, the Potency result in test [8] was “inactive”. In [6], the result was inactive.

For the compound `OC(c1ccc(Cl)cc1)(c1ccc(Cl)cc1)c1cccnc1`, the Potency in test [9] is 38.6 µM (active). Further, the Potency result in test [2], in test [3], in [4], in [5] and in test [8] was “inactive” in each case. For the same compound, the compound was classed as inactive in test [6].

`Cn1sc(Cl)cc1=O`: the Potency entry in test [9], in test [1], in test [2], in test [4], in test [5] and in test [7] was “inactive” in each case. The Potency entry in test [8] is “inactive”. For the same compound, in test [6], the call was inactive.

As to `S=C=NCc1ccccc1`, in [9], the Potency was 49.1 µM (active). For the same compound, the Potency result in [3], in test [4], in test [7] and in test [8] was “inactive” each time. In addition, in test [6], the result was inactive.

For `CCCCNP(N)(N)=S`, the Potency entry in test [9], in test [1], in test [2], in test [4], in test [5] and in test [7] was “inactive” each time. In test [8], the Potency entry is “inactive”. For the same compound, the compound was called inactive in [6].

For the compound `C[C@H]1CNCCc2ccc(Cl)cc21`, the Potency result in test [9], in test [1], in test [5], in [7] and in [8] was “inactive” each time. Further, in test [6], the compound was called inactive.

In the case of `CCOP(=O)(OCC)SCCSCC`, the Potency result in test [9], in test [1], in test [2], in test [4], in [5] and in test [8] was “inactive” throughout. Besides, the compound was classed as inactive in test [6].

Take `C=C(C#N)CCC#N`: the Potency result in [9], in test [1], in test [2], in test [4], in [5] and in [7] was “inactive” each time. Besides, the Potency result in test [8] was “inactive”. Further, in test [6], the compound was called inactive.

In the case of `COc1ccc(-c2ccccc2)cc1NNC(=O)OC(C)C`, the Potency in test [9] was 63.7 µM (active); in test [2], 35.8 µM (active). In addition, the Potency result in test [3] and in test [5] was “inactive” throughout.

As for `NCC(CC(=O)O)c1ccc(Cl)cc1` (configuration not stated), the activity, negative = inhibition in test [9] was 0.814% [at 0.349 µM]. The activity change, negative = cytotoxicity in test [1] was 0.676% [at 0.35 µM]; in [2], 4.02% [at 0.349 µM]; in test [4], 5.5% [at 0.349 µM]; in [8] it was 7.95% [at 0.349 µM]. The cAMP activity change in [6] was 0.519% [at 0.349 µM]. The activity change, negative = inhibition in test [7] was 2.95% [at 0.349 µM].

On to `CC/C(=N\OC/C=C/Cl)C1=C(O)CC(C2CCOCC2)CC1=O` (configuration not stated), for which the Potency result in test [9], in test [1], in test [2], in test [4], in test [7] and in test [8] was “inactive” throughout. Moreover, the result in test [6] was inactive.

Regarding `Clc1ccc(C(OCCN2CCCCC2)c2ccccc2)cc1` (configuration not stated), the Potency result in test [9], in test [4], in test [5] and in test [8] was “inactive” each time. In addition, the Potency in test [2] is 18.8 µM (active). Besides, the compound was classed as inactive in test [6].

As to `O=Cc1ccc2c(c1)OCO2`, the Potency entry in test [9], in test [1], in [2], in test [4], in test [7] and in test [8] was “inactive” each time. Further, the call in test [6] was inactive.

In the case of `CC(Cl)C(C)Cl` (configuration not stated), the Potency result in [9], in [1], in test [2], in [4], in test [5] and in test [8] was “inactive” each time.

`Cc1c(F)c(F)c(COC(=O)C2C(/C=C(\Cl)C(F)(F)F)C2(C)C)c(F)c1F` (configuration not stated): the Potency result in test [9], in test [1], in test [4], in [5], in test [7] and in [8] was “inactive” each time. Also, the compound was called inactive in test [6].

With `COc1c(C(C)(C)C)cc([N+](=O)[O-])c(C)c1[N+](=O)[O-]`, the Potency result in test [9], in [1], in test [2], in test [4], in [5] and in test [8] was “inactive” each time.

As for `CO[C@@H]1[C@H](OC(=O)NC(=O)CCl)CC[C@]2(CO2)[C@H]1[C@@]1(C)O[C@@H]1CC=C(C)C`, the activity, negative = inhibition in test [9] is -21.4% [at 19 µM]. The activity change, negative = cytotoxicity in [1] was -2.66% [at 19 µM]; in test [4], -10.8% [at 19 µM]; in test [8], -1.81% [at 19 µM]. In addition, the activation is -3.01% [at 19 µM] in test [3] and -0.438% [at 19 µM] in [5]. Further, the cAMP activity change in test [6] is 2.97% [at 18.9 µM]. In [7], the activity change, negative = inhibition was 0.358% [at 19 µM].
